Data: paper PMC4336329 (PLoS ONE, 2015)
In all, about 310,000 compounds went through this assay and about 14,000 (4.5%) showed an effect of 50% or more. Effects have a minus sign here. The sample as a whole holds a higher share of strong results than the screen did.

target: human ether-à-go-go-related gene (hERG) potassium channel (human, UniProt Q12809); experiment: primary screen, population patch clamp on CHO cells stably expressing hERG; higher = less effect of the substance
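Further: peak tail current of the secondary pulse compared with the same well before compound.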

human ether-à-go-go-related gene (hERG) potassium channel, sequence (Q12809 whole entry, looked up): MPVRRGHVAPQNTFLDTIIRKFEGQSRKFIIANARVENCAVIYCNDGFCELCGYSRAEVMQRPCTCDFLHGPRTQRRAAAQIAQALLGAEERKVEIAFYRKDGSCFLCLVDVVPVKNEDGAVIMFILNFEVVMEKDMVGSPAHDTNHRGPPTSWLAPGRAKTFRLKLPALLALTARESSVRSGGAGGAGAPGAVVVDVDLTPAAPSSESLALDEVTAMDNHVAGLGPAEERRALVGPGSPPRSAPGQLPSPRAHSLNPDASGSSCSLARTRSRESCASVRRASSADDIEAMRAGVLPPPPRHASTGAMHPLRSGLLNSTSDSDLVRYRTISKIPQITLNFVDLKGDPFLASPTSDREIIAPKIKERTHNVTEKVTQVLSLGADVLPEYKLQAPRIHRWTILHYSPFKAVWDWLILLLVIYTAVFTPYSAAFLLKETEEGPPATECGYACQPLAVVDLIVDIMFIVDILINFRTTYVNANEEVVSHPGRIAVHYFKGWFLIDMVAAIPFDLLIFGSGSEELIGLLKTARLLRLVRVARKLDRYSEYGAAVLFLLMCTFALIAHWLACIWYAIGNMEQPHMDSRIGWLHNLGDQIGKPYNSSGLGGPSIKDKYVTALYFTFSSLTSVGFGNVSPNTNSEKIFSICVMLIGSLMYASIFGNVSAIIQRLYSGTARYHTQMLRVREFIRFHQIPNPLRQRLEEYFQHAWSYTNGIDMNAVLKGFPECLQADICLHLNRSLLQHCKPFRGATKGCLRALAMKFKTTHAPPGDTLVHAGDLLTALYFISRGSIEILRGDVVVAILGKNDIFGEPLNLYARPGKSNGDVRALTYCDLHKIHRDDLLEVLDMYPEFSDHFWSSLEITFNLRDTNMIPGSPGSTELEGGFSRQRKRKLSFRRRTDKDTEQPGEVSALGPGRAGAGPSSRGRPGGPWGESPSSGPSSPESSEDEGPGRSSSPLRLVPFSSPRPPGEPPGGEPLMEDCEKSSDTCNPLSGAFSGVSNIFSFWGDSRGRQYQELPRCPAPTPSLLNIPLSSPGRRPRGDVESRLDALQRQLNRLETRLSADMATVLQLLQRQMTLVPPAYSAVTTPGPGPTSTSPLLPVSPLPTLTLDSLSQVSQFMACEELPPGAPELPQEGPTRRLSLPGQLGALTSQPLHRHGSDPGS

| SMILES | hERG current change (%, negative = inhibition) at 10uM [%] |
| --- | --- |
| CC(=O)c1cc(CN2CCC(n3nccc3NC(=O)c3ccccc3Cl)CC2)cs1 | -56.5 |
| O=C(C1CCN(c2nnc(-n3cccc3)s2)CC1)N1CCCCC1 | -6.55 |
| Cc1cc(Cl)ccc1OCC(=O)N1C(C)CCCC1C (stereo not drawn) | -6.46 |
| O=C(CN1CCN(S(=O)(=O)c2ccc(Cl)cc2)CC1)NC(=O)NC1CCCCC1 | -27.7 |
| Cc1ccccc1-c1nc(CN2CCC(C(=O)NC3CCCCC3)CC2)c(C)o1 | -67.7 |
| OCC1(Cc2ccccc2)CCCN(Cc2c[nH]c3ccccc23)C1 (stereo not drawn) | -27 |
| CCN(CC)CCN(C(=O)Cn1nnc(-c2ccc(OC)c(OC)c2)n1)C(C(=O)NC1CCCC1)c1ccc(F)cc1 (stereo not drawn) | -35.1 |
| O=C(COc1ccc2ccccc2c1)N1CCN(C(=O)c2cccs2)CC1 | -50 |
| CCN(CC)CCN=C(C)c1c(O)n(-c2ccccc2OC)c(=O)[nH]c1=O | 4.71 |
| CC12CC[C@H]3[C@@H](CCC4(O)C[C@H](O)CCC34/C=N/NC(=O)c3ccc(O)cc3)C1(O)CCC2C1=CC(=O)OC1 (stereo partly drawn) | 15 |
| Br.CCCCCCn1ccc(=N)cc1 | 1.66 |
| COCCN(C(=O)CCC(=O)Nc1nccs1)C(C(=O)NC(C)(C)C)c1ccc(F)cc1 (stereo not drawn) | -1.98 |
| CC(NCCc1ccc(O)cc1)C(O)c1ccc(O)cc1.Cl (stereo not drawn) | 5.08 |
| COc1cc(C(=O)N/N=C(\C)Cn2nc([N+](=O)[O-])cc2C)ccc1O | -21.1 |
| [O-][N+]1=C(c2cccs2)CN(O)C1 | 8.57 |
| O=C1c2cccc3c([N+](=O)[O-])ccc(c23)C(=O)N1c1ccccn1 | 7.95 |
| O=C(CSc1ncccn1)N/N=C/c1ccccc1[N+](=O)[O-] | 11.3 |
| CCOC(=O)N1CCN(c2c(N3CCN(c4cccc(C(F)(F)F)c4)CC3)c(=O)c2=O)CC1 | -46.4 |
| Cc1ccc(-c2cc(-c3ccc(C)cc3)[n+](C)o2)cc1.[O-][Cl+3]([O-])([O-])[O-] | -68.4 |
| Cc1cccc(NC(=O)/C(=C\c2cccs2)NC(=O)c2ccccc2)c1 | -51.7 |
| O=C(Nc1ccc(NC(=O)C2CC2)nc1)c1cccs1 | 14 |
| COc1ccccc1NC(=O)N1CCN(c2ccc3nncn3n2)CC1 | -23.1 |

| SMILES | hERG current change (%, negative = inhibition) at 10uM [%] |
| --- | --- |
| COc1ccc(OC)c(C2(O)CSC(=Nc3cccnc3)N2Cc2ccco2)c1 (stereo not drawn) | -16.3 |
| O=C(O)/C=C/c1ccc2ccccc2n1 | 2.35 |
| O=C(c1ccco1)N1CCN(C2CC(=O)N(c3ccc(F)c(Cl)c3)C2=O)CC1 (stereo not drawn) | -14.2 |
| COc1ccccc1NC(=O)c1ccccc1NS(C)(=O)=O | -1.12 |
| Cc1ccc(-n2cc(S(=O)(=O)c3ccc(C)cc3)[nH]c2=O)cc1 | 4.72 |
| Cc1ccc(C(=O)Nc2nc3ccccc3n2CCN2CCCC2)cc1 | -53.8 |
| COC(=O)C1=C(c2ccc3ccccc3c2)C[C@@H]2CC[C@H]1N2C(=O)NCCCOC(C)C | -7.68 |
| CCCCc1nnc(NC(=O)CCc2ccccc2)s1 | 19.3 |
| COc1ccccc1NC(=O)CSc1nnc(-c2ccco2)n1N | -3.82 |
| Cc1oc(-c2cccs2)nc1CN1CC[C@@](O)(c2ccccc2)[C@H]2CCCC[C@@H]21 | 11.8 |
| c1ccc(CNCC2COc3ccccc3O2)cc1 (stereo not drawn) | 8.17 |
| N#Cc1c(NC(=O)c2nc3ncccn3n2)sc2c1CCCCC2 | 2.44 |
| Cc1ccc(Cn2ccc(NC(=O)c3cc(CC(C)C)on3)n2)cc1 | -8.08 |
| NC(=O)COc1ccc2oc(=O)cc(-c3cc4ccccc4o3)c2c1 | 7.27 |
| COC(=O)[C@@H]1Cc2c([nH]c3ccccc23)C(C)(C)N1C(=O)CCl | 3.24 |
| COc1ccc(-n2c(=O)c3c4c(sc3n(CC(=O)NCc3ccco3)c2=O)CCC4)c(OC)c1 | -4.75 |
| C/C(=N\NC(=O)c1cc(-c2ccncc2)nc2ccccc12)c1ccc(OC(F)F)cc1 | -56.1 |
| CCc1ccc(CN2CCCC(CNS(=O)(=O)c3ccc(OC)cc3)C2)cc1 (stereo not drawn) | -69.8 |
| CC(=O)Nc1ccc(N(C(=O)c2cnccn2)C(C(=O)NC2CCCCC2)c2ccc(F)cc2)cc1 (stereo not drawn) | 0.645 |
| Cn1c(=O)c2sccc2n2c(CCCC(=O)NCc3ccco3)nnc12 | -1.92 |
| CCN(CC)S(=O)(=O)c1ccc(NCc2ccccc2)nc1 | -11.3 |
| Cc1ccc2nc(-c3cccc(-c4cccc(Cl)c4)c3)c(NCc3ccccc3)n2c1.O=C(O)C(F)(F)F | 16.3 |

| SMILES | hERG current change (%, negative = inhibition) at 10uM [%] |
| --- | --- |
| Br.NC1(N)OC(CN2C(=O)c3ccccc3C2=O)CS1 (stereo not drawn) | -5.75 |
| COc1cc(CN2CCCC(C(=O)c3ccccc3SC)C2)cc(OC)c1 (stereo not drawn) | -74.4 |
| CN(C)S(=O)(=O)c1cccc(NC(=O)COC(=O)CCC(=O)c2ccc(F)cc2)c1 | -36 |
| COc1ccccc1CNC(=O)CN(C)CC(=O)Nc1cccc(F)c1 | 4.16 |
| CCn1c(C2CC(=O)N(c3cc(C)cc(C)c3)C2)nc2ccccc21 (stereo not drawn) | -2.71 |
| Cc1ccc(NC(=O)N(CCCN2CCOCC2)Cc2cccnc2)cc1C | -10.8 |
| COC(=O)c1ccc(/C=C/C(=O)O)cc1 | 11.9 |
| CCN(CCn1cccn1)C(=O)c1cc(COc2ccc(F)c(F)c2)on1 | -96 |
| O=C(c1cccc(S(=O)(=O)N2CCCCC2)c1)N1CCN(c2ccccc2)CC1 | -73.1 |
| Cc1cccc(OCC(=O)Nc2ccc3oc(=O)ccc3c2)c1 | 8.55 |
| Cc1cccc(OCC(=O)N/N=C\c2cc3c(cc2[N+](=O)[O-])OCO3)c1C | -7.82 |
| COc1ccc(N(CC(=O)Nc2ccc(F)c(F)c2)S(=O)(=O)c2c(C)n[nH]c2C)cc1 | 18.5 |
| Nc1ccc(N=Nc2ccccc2)c2ccccc12 | 22.4 |
| COc1ccc([C@H]2CC(=O)C=C(c3cccc(Br)c3)C2)cc1 | -1.14 |
| O=C(Nc1ccccc1N1CCN(C(=O)c2ccccc2)CC1)c1cccc(Cl)c1 | -67.8 |
| Cc1cc(NC(=O)CSc2nc3ccccc3c(=O)n2CCCC(=O)NCc2ccccc2)n[nH]1 | -8.72 |
| CC(C)N1C(=O)CCC1C(=O)NC1CCCC1 (stereo not drawn) | -3.05 |
| O=[N+]([O-])c1cc(C(F)(F)F)ccc1NC1CCN(Cc2ccccc2)C1 (stereo not drawn) | -66.6 |
| CCCCCCCNC(=O)C1(CC2CC(c3ccc(Cl)cc3)=NO2)CCN(C(=O)c2cc(OCC)c(OCC)c(OCC)c2)CC1 (stereo not drawn) | 17.6 |
| CC(=O)Nc1nc(C)c(Oc2ccc(Cl)cc2Cl)c(=O)[nH]1 | 10.5 |
| Cc1ccc(C(=O)OCC(=O)N2CCOCC2)cc1 | 15.6 |
| COc1ccc(-c2csc(N(Cc3ccccc3)C(=O)COc3ccc(Cl)cc3)n2)cc1 | 4.31 |

| SMILES | hERG current change (%, negative = inhibition) at 10uM [%] |
| --- | --- |
| CN(Cc1ccccn1)C(=O)C1CCC(=O)N(Cc2cccc(C(F)(F)F)c2)C1 (stereo not drawn) | -15.7 |
| Fc1cccc(Nc2nc(-c3ccncc3)nc3ccccc23)c1 | 15.4 |
| CCOc1ccccc1NC(=O)CSc1nnc(-c2ccco2)n1Cc1ccco1 | -63.4 |
| Cc1ccc(OCC(=O)N(C)CC(=O)Nc2ccc(Cl)c(C(F)(F)F)c2)c([N+](=O)[O-])n1 | -54.8 |
| COc1ccc(OCC(=O)N2CCN(S(=O)(=O)c3ccccc3[N+](=O)[O-])CC2)cc1 | -31.2 |
| COc1ccc(/C=C/C=C2\NC(=S)NC2=O)cc1 | 22.1 |
| COc1ccc(-c2cc(C(=O)N3CC(C)CC(C)C3)c3ccccc3n2)cc1 (stereo not drawn) | 5.7 |
| CCC1CN(C(=O)NCc2ccc(F)cc2)c2cc(Cl)ccc2O1 (stereo not drawn) | 12.5 |
| O=C(NCCNc1ccc([N+](=O)[O-])cc1)c1cc(F)c(F)cc1Cl | -45.1 |
| Cc1ccc(OCC(=O)NNC(=O)c2cc(C)[nH]n2)cc1 | 24.6 |
| COc1ccc(NS(=O)(=O)c2c(C)n(C)c(=O)n(C)c2=O)cc1 | 15.5 |
| O=C(Nc1ccc(Oc2cccnc2)cc1)C1CCCCN1Cc1ccc(CO)o1 (stereo not drawn) | 1.59 |
| O=C(NCc1ccco1)c1cc([N+](=O)[O-])ccc1N1CCOCC1 | -25.4 |
| O=C(Nc1ccc(Oc2ccccc2)cc1)C1CCN(c2ncccn2)CC1 | 0.064 |
| CC[C@@H]1[C@H]2CCCC(=O)N3CC[C@@H](C[C@@H]1Nc1ccccc1)[C@@H]23 | -3.88 |
| O=C(CN1CCN(S(=O)(=O)c2ccc(F)cc2)CC1)Nc1ccccc1F | -56.1 |
| COc1ccc(C2=NOC3(CC(=O)N(c4ccc(C)cc4)C3=O)C2)c(OC)c1 (stereo not drawn) | 4.08 |
| COc1cc(C)ccc1OCCCCN1CC(C)OC(C)C1.O=C(O)C(=O)O (stereo not drawn) | -9.65 |
| COc1ccc(NC(=O)CN2CCN(S(=O)(=O)c3ccc(Cl)cc3)CC2)cc1 | -79.7 |
| C[C@@H]1C(=O)O[C@H]2[C@H](O)[C@@]34[C@H]5C[C@@H](C(C)(C)C)[C@]36[C@@H](OC(=O)[C@@H]6O)O[C@@]4(C(=O)O5)[C@@]12O | 21.2 |
| COc1ccc(CN2CCN(Cc3ccccc3F)CC2)cc1.O=C(O)C(=O)O | -43.2 |
